In the supplement of paper PMC10849652 one finds log2 fold change data, which are given here for ten targets.

About 8,800 targets were measured; listed, in parts, are those with a hit and a random draw of the rest. About 0.5% of all pairs of compound and target were hits.

Common to all, as to assay: log2 fold change, soluble protein after heating vs DMSO (PISA); higher = thermal stabilisation; K562 lysate, 10 uM; active = over 0.2 and 3.5 SD of the protein, either way, in both replicates (recomputed)
Compound in one test: Cc1cn(-c2cc(NC(=O)c3ccc(C)c(Nc4nccc(-c5cccnc5)n4)c3)cc(C(F)(F)F)c2)cn1 [nilotinib]
In a few lines:
(§1)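 Thermal stability, expressed as log-two fold change relative to solvent controls, is given from duplicates. Crude K562 extract in PBS pH 7.4 with 1 mM MgCl2, at 1 mg/mL protein, was treated with 10 μM compound for 30 min and heated in aliquots for 3 min across 48°C-58°C. After pooling, adjustment to 0.5% NP-40 at 4°C and centrifugation at 21,000xg for 90 min, supernatant protein was measured by TMTpro 16plex LC-MS/MS with channel sums equalised.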

Compound in test [1]: Cc1nc(Nc2n[nH]c3c2CN(C(=O)N[C@H](CN(C)C)c2ccccc2)C3(C)C)c2sccc2n1
In a few lines: as §1

Compound in test [2]: Cc1ncc(-c2ccnc(Nc3ccc(S(C)(=O)=O)cc3)n2)n1C(C)C
In short, it runs like this: as §1

Compound in the next test: Cn1cc(CNCC2CCN(c3ncc(C(=O)NO)cn3)CC2)c2ccccc21 [quisinostat]
In short, it runs like this:
as §1

Compound in another test: Cn1cncc1[C@@](N)(c1ccc(Cl)cc1)c1ccc2c(c1)c(-c1cccc(Cl)c1)cc(=O)n2C [tipifarnib]
In short, it runs like this:
as §1

Compound in test [3]: NC(=O)Nc1cc(-c2cccc(F)c2)sc1C(=O)N[C@H]1CCCNC1
In a few lines:
as §1

Compound in test [4]: NC1(c2ccc(-c3nc4ccn5c(=O)[nH]nc5c4cc3-c3ccccc3)cc2)CCC1
In short, it runs like this:
as §1

Compound in a further test: O=C(CCCCCCC(=O)Nc1ccccc1)NO [vorinostat]
In a few lines: as §1

Compound in another test: O=C(O)c1ccc2c(c1)nc(Nc1cccc(Cl)c1)c1ccncc12 [silmitasertib]
In a few lines:
as §1

Compound in test [5]: O=C1NC(=O)C(c2cnc3ccccn23)=C1c1cn2c3c(cc(F)cc13)CN(C(=O)N1CCCCC1)CC2
In short, it runs like this: as §1

Compound in another test: Cc1nc(Nc2ncc(C(=O)Nc3c(C)cccc3Cl)s2)cc(N2CCN(CCO)CC2)n1 [dasatinib]
In a few lines: as §1

Compound in test [6]: Cn1cc(-c2ccc3c(c2)CCN3C(=O)Cc2cccc(C(F)(F)F)c2)c2c(N)ncnc21
In short, it runs like this: as §1

Compound in test [7]: NCC(=O)Nc1ccc(-n2nc(C(F)(F)F)cc2-c2ccc3c(ccc4ccccc43)c2)cc1
In short, it runs like this:
as §1

Compound in a further test: c1cn2cc(-c3ccc4cn[nH]c4c3)nc(Nc3ccc(N4CCOCC4)cc3)c2n1 [entospletinib]
In a few lines:
as §1

Compound in test [8]: NC(=O)c1cnc(N[C@@H]2CCCC[C@@H]2N)nc1Nc1cccc(-n2nccn2)c1
In short, it runs like this: as §1

Sequence of UniProt Q9Y2H6 (Q9Y2H6 whole entry, looked up): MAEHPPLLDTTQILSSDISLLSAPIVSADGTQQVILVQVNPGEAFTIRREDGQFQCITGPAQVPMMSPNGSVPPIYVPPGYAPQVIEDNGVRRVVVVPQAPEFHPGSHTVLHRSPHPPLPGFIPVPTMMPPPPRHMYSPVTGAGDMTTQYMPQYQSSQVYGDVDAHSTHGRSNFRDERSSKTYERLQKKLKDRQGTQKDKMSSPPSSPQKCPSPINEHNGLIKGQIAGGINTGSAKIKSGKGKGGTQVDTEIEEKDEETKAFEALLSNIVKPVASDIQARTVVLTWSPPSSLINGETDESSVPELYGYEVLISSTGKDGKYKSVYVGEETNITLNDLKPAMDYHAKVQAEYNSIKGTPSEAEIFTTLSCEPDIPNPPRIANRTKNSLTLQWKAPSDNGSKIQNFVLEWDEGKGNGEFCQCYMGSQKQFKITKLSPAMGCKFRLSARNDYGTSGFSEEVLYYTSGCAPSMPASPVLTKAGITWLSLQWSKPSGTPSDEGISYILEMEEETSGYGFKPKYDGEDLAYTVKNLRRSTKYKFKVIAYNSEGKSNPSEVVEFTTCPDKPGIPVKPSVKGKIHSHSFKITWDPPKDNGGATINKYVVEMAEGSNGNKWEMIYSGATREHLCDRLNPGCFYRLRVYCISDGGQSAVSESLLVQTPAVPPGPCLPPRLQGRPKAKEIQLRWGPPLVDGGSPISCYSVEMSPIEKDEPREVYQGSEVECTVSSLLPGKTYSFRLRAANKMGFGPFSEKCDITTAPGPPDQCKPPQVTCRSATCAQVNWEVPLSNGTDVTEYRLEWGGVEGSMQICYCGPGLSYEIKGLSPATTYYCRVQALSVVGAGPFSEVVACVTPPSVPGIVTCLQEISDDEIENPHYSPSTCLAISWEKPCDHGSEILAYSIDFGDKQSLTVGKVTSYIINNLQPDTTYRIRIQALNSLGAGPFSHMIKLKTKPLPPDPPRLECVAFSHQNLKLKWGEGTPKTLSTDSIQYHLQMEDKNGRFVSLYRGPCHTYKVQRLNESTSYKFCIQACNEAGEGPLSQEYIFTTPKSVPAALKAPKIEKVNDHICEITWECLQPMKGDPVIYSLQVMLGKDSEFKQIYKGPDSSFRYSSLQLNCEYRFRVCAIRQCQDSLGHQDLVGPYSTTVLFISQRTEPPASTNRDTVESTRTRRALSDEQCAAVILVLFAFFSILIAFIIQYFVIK
Sequence of UniProt Q9H8W3 (Q9H8W3 whole entry, looked up): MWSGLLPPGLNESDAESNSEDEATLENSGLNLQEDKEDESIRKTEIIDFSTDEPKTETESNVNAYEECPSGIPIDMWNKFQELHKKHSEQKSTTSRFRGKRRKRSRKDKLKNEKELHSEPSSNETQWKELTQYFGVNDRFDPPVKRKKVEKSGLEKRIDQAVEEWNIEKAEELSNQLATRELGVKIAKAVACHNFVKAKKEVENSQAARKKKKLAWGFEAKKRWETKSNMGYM
Sequence of UniProt Q9Y6B2 (Q9Y6B2 whole entry, looked up): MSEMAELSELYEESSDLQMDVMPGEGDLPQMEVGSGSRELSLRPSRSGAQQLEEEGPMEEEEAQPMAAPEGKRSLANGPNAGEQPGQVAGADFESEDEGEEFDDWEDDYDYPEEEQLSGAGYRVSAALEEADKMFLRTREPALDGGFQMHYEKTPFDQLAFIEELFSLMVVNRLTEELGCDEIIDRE
Sequence of UniProt Q9H790 (Q9H790 whole entry, looked up): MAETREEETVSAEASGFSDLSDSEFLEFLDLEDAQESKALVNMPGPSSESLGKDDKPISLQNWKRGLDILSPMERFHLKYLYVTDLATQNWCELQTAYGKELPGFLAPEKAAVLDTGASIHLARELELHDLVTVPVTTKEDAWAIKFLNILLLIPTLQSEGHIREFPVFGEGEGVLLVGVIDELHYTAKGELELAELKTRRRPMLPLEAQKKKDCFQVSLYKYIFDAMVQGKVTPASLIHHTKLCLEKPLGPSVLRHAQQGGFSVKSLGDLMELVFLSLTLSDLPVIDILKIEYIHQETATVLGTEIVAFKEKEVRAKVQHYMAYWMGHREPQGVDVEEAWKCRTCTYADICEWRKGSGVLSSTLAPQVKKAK
Sequence of UniProt Q06547 (Q06547 whole entry, looked up): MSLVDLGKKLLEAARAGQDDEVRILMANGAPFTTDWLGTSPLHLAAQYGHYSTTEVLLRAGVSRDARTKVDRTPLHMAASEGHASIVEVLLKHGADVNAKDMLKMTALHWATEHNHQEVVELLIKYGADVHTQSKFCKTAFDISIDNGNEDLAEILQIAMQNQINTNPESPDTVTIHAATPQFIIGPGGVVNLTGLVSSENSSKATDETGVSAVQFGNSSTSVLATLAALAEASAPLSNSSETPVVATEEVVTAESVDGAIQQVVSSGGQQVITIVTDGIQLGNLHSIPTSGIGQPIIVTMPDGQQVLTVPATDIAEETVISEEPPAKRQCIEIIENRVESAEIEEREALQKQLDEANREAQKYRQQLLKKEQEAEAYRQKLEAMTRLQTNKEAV
Sequence of UniProt P28676 (P28676 whole entry, looked up): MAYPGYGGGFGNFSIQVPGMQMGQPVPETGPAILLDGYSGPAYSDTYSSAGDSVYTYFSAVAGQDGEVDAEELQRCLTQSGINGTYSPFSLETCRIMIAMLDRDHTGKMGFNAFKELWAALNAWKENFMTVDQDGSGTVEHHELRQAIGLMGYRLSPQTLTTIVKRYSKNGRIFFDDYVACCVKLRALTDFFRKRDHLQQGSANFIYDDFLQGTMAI
Sequence of UniProt Q9UKR5 (Q9UKR5 whole entry, looked up): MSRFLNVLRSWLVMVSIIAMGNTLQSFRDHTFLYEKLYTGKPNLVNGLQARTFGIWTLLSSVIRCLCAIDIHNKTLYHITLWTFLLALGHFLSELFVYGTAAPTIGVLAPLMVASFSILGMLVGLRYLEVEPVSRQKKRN
Sequence of UniProt Q9NZJ0 (Q9NZJ0 whole entry, looked up): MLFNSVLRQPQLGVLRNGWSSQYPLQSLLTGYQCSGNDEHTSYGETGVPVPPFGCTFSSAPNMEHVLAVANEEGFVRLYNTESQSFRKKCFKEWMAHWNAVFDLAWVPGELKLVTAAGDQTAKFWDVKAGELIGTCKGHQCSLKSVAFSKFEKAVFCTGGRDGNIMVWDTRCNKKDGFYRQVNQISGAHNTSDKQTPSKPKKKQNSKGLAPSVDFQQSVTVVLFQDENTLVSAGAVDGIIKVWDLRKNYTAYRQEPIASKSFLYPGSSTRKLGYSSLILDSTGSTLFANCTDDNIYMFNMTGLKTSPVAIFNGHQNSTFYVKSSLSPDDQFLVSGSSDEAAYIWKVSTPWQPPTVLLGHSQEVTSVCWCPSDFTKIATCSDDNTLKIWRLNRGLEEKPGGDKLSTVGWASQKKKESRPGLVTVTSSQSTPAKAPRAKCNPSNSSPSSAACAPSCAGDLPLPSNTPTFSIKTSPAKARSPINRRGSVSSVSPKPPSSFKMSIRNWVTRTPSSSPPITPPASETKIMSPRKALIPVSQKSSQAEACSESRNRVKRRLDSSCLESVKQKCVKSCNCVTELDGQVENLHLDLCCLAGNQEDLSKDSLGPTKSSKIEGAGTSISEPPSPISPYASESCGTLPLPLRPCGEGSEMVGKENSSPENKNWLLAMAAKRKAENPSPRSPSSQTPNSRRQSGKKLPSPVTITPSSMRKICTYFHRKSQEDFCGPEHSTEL

For FNDC3A (UniProt Q9Y2H6), the log2 fold change was -0.057 (inactive) with nilotinib; -0.125 (inactive) in [1]; -0.293 (inactive) in test [2]; -0.247 (inactive) in the test with quisinostat; -0.064 (inactive) with tipifarnib; 0.059 (inactive) in test [3]. The log2 fold change in test [4] is -0.03 (inactive); with vorinostat it was -0.018 (inactive); in the test with silmitasertib, -0.119 (inactive); in test [5] it was -0.146 (inactive).

With EWSR1 (UniProt H7BY36), the log2 fold change with dasatinib is -0.104 (inactive); in test [6], -0.025 (inactive); with quisinostat it was 0.112 (inactive); in test [3], 0.118 (inactive); in test [7], 0.136 (inactive); in [5], -0.047 (inactive). Moreover, the log2 fold change with entospletinib was 0.016 (inactive).

In the case of FAM204A (UniProt Q9H8W3), the log2 fold change is -0.129 (inactive) with quisinostat; 0.069 (inactive) in test [3]; 0.098 (inactive) in test [4]; -0.057 (inactive) in test [7]; -0.211 (inactive) with vorinostat; -0.095 (inactive) in the test with silmitasertib. Also, the log2 fold change in test [5] is 0.044 (inactive).

On to GABPB1 isoform 3 (UniProt Q06547), for which the log2 fold change with dasatinib is -0.086 (inactive); in test [6], 0.034 (inactive); with quisinostat, -0.017 (inactive); in test [3], -0.012 (inactive); in test [8], -0.037 (inactive); in test [4] it was -0.016 (inactive). The log2 fold change in [7] was -0.012 (inactive); with vorinostat, -0.41 (active); in the test with silmitasertib, 0.08 (inactive); in test [5], 0.067 (inactive); with entospletinib it was -0.024 (inactive).

On to EPN2 (UniProt I3L356), for which the log2 fold change in the test with nilotinib was -0.248 (inactive); in [1] it was 0.062 (inactive); in test [2], -0.291 (inactive); with tipifarnib, 0.238 (inactive); in [8] it was 0.021 (inactive).

GCA (UniProt P28676): the log2 fold change is 0.071 (inactive) in the test with nilotinib; -0.11 (inactive) in test [1]; 0.096 (inactive) in test [2]; -0.141 (inactive) with tipifarnib; -0.118 (inactive) in test [8]; -0.017 (inactive) in [4]. Further, the log2 fold change was 1.36 (active) in the test with vorinostat and -0.104 (inactive) with silmitasertib.

Take EID1 (UniProt Q9Y6B2): the log2 fold change with nilotinib was 0.067 (inactive); in test [1] it was 0.085 (inactive); with dasatinib, -0.306 (inactive); in test [2] it was 0.05 (inactive); in test [6], 0.32 (inactive); with tipifarnib, 0.021 (inactive). The log2 fold change in [4] is 0.133 (inactive); with vorinostat it was -0.192 (inactive); with silmitasertib, 0.191 (inactive); in the test with entospletinib, -0.143 (inactive).

As for ERG28 (UniProt Q9UKR5), the log2 fold change with dasatinib was 0.029 (inactive); in test [6] it was 0.059 (inactive); in test [8], -0.015 (inactive); in the test with entospletinib it was 0.009 (inactive).

As for DTL (UniProt Q9NZJ0), the log2 fold change in the test with nilotinib is 0.005 (inactive); in [1], -0.022 (inactive); in the test with dasatinib, 0.044 (inactive); in [2], -0.052 (inactive); in test [6], 0.066 (inactive); with quisinostat, -0.227 (active). The log2 fold change was 0.036 (inactive) with tipifarnib; 0.025 (inactive) in test [3]; 0.048 (inactive) in test [4]; -0.011 (inactive) in test [7]; -0.165 (inactive) with vorinostat; -0.042 (inactive) with silmitasertib. The log2 fold change in test [5] is 0.052 (inactive).

Take EXO5 (UniProt Q9H790): the log2 fold change in the test with quisinostat is -0.082 (inactive); in [3], -0.071 (inactive); in test [4], 0.08 (inactive); with vorinostat it was 0.043 (inactive); in the test with silmitasertib, -0.06 (inactive); in [5], 0.054 (inactive).
